Rows were chosen to be rich in hits. Some 7.6% of all compounds tested hit in one or more screens of this group.
Cy5 interf NS3h: Cy5 fluorescence quenchers or enhancers, artefact control for HCV NS3 helicase inhibitor project, biochemical, ChemBridge library, Cy5 readout. Cy5-dT15 DNA with NS3h, fluorescence interference; actives lie on both sides; signal over control mean, under 1 quenches. fluorescence interference ratio at 100 µM. 16,000 tested, 6% active;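 active = compound fluorescence over control fluorescence at most 0.8, a quencher, or at least a set upper limit, an enhancer; inactive = ratio between 0.8 and the set upper limit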
HCV NS3h FP: HCV NS3 helicase inhibitors, primary screen, biochemical, fluorescence polarization, ChemBridge library; inhibition, % at 100 µM; AID 687043, 2013; 16,000 tested, 1.6% active; NS3h Cy5-dT15 DNA binding; Hepatitis C virus NS3 helicase;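 active = inhibition above the average over every tested compound plus 3 SD, cut at about 40% in these data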
NS3h confirm: HCV NS3 helicase inhibitors, retest, confirmation, biochemical, fluorescence polarization, ChemBridge library; shares compounds with HCV NS3h FP; NS3h binding to Cy5-dT15 DNA; inhibition, % at 100 µM; 240 tested, 20% active;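 active = percent inhibition of 50% or more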
SSB-DNA FP CB: E. coli SSB-DNA binding inhibitors, counter-screen for HCV NS3 helicase inhibitor project, biochemical, fluorescence polarization, selected ChemBridge compounds; E. coli SSB binding Cy5-dT15; AID 720486, 2013; shares compounds with HCV NS3h FP; inhibition, % at 100 µM; 240 tested, 40% active;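 active = inhibition of at least 50%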;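 note: displacers lower Cy5 polarization so higher inhibition means more SSB displaced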
Target sequence (P0AGE0 whole entry, looked up): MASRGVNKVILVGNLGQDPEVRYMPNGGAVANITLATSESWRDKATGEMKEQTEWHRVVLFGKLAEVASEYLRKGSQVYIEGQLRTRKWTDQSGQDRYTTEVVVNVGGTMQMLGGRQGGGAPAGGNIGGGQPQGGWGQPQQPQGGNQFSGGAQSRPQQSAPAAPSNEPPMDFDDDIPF
Cy5 SSB fluor CB: Cy5 fluorescence interference with SSB-bound oligo, artefact control for HCV NS3 helicase inhibitor project, biochemical, E. coli SSB, selected ChemBridge compounds; shares compounds with HCV NS3h FP; Cy5-dT15/E. coli SSB fluorescence interference; actives lie on both sides; fluorescence interference ratio at 100 µM; 240 tested, 8% active; AID 720487, 2013;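 active = fluorescence interference ratio at or above 1.2, signal boosting, or at or below 0.8, signal quenching; inactive = ratio between 0.8 and 1.2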
Cy5 interf conf: Cy5-DNA-NS3h complex fluorescence interference, confirmation, artefact control for HCV NS3 helicase inhibitor project, biochemical, ChemBridge library; 240 tested, 44% active; AID 720489, 2013; Cy5-dT15 DNA/NS3h fluorescence interference counterscreen; shares compounds with HCV NS3h FP; fluorescence interference ratio at 100 µM, hits read low;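 active = fluorescence interference ratio at or below 0.8 quencher or at or above a set limitenhancer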
Numbers stand for hits; 0 = inactive; ! = not confirmed by another sample.

SMILES | Cy5 interf NS3h | HCV NS3h FP | others
O=C1NC(=S)N(c2ccccc2)C(=O)/C1=C/c1ccc(-c2ccc(C(=O)O)c(Cl)c2)o1 | 0 | 68 | NS3h confirm=66;SSB-DNA FP CB=95;Cy5 SSB fluor CB=0;Cy5 interf conf=0
COc1cccc(C=C2C(=O)NC(=O)NC2=O)c1 | 0 | 0
O=[N+]([O-])c1ccc(N2CCCCCC2)c(F)c1Br | 0 | 0
O=[N+]([O-])c1ccc(NCC(O)c2ccccc2)c2ncccc12 (configuration not stated) | 0.65 | 0
Cc1ccc(N2C(=O)/C(=C/c3ccc(-c4ccc(C(=O)O)cc4)o3)C(=O)NC2=S)cc1 | 0 | 50 | NS3h confirm=0;SSB-DNA FP CB=62;Cy5 SSB fluor CB=0;Cy5 interf conf=0
Cc1ccc(N2C(=O)/C(=C/c3ccc(-c4cccc(C(=O)O)c4)o3)C(=O)NC2=S)cc1 | 0 | 83 | NS3h confirm=55;SSB-DNA FP CB=105;Cy5 SSB fluor CB=0;Cy5 interf conf=0
C=CCOc1ccc(/C=C2\C(=O)NC(=O)N(CC=C)C2=O)cc1OC | 0 | 0
Cc1cc(OCC(=O)C(C)(C)C)c2c3c(c(=O)oc2c1)CCC3 | 0 | 0
CC1=NN(c2ccccc2)C(=O)C1/C=C1\C(=O)NC(=O)N(c2cccc(C)c2)C1=O (configuration not stated) | 0 | 0
Cc1cc(OC(C)C(=O)O)c2c3c(c(=O)oc2c1)CCC3 (configuration not stated) | 0 | 0
Cc1ccc(-n2c(-c3ccncc3)nc3ccccc3c2=O)cc1 | 0 | 0
O=C1NC(=O)C(=Cc2ccccc2OCc2ccccc2Cl)C(=O)N1 | 0.58 | 56 | NS3h confirm=0;SSB-DNA FP CB=0;Cy5 SSB fluor CB=0;Cy5 interf conf=0.73
COc1ccc(OP(=O)(Oc2ccccc2)Oc2ccc(OC)cc2)cc1 | 0 | 0
Cc1cccc(OP(=O)(Oc2ccccc2)Oc2cccc(C)c2)c1 | 0 | 0
O=C(Cn1c[n+]([N-][N+](=O)[O-])cn1)Nc1ccc(NC(=O)Cn2c[n+]([N-][N+](=O)[O-])cn2)cc1 | 0.76 | 0
O=C(Cn1c[n+]([N-][N+](=O)[O-])cn1)N1CCN(C(=O)Cn2c[n+]([N-][N+](=O)[O-])cn2)CC1 | 0 | 0
COc1ccc(CN2CCN(Cc3cccc(F)c3)CC2)cc1 | 0 | 0
Cc1cc(-c2ccc(C=C3C(=O)NC(=S)NC3=O)o2)cc([N+](=O)[O-])c1C | 0 | 0
O=C1NC(=O)C(=Cc2ccc(-c3cc([N+](=O)[O-])ccc3O)o2)C(=O)N1 | 1.7 | 185 | NS3h confirm=100;SSB-DNA FP CB=100;Cy5 SSB fluor CB=0;Cy5 interf conf=0
Cc1ccc(-n2c(C)cc(/C=C3\C(=O)NC(=S)N(c4ccccc4)C3=O)c2C)cc1 | 0 | 0
Cc1ccc(N2C(=O)CC(=O)NC2=S)cc1 | 0 | 0
N#CC1=C(N)Oc2c(c(=O)oc3ccccc23)C1c1ccccc1 (configuration not stated) | 0 | 0
Cc1cc(C=C2C(=O)NC(=O)NC2=O)c(C)n1-c1cccnc1 | 0 | 47 | NS3h confirm=0;SSB-DNA FP CB=0;Cy5 SSB fluor CB=0;Cy5 interf conf=0.76
Cc1cccc(C(=O)NC(Oc2ccccc2Cl)C(Cl)(Cl)Cl)c1 (configuration not stated) | 0 | 0
Cc1ccc(NC(=O)c2nc[nH]c2C(=O)Nc2ccc(Br)cc2C(=O)c2ccccc2)cc1 | 0 | 0
SMILES | Cy5 interf NS3h | HCV NS3h FP | others
Cc1ccc(-c2ccc(C=C3C(=O)NC(=S)NC3=O)o2)cc1[N+](=O)[O-] | 0 | 42
CN(C)c1ccc(C=C2C(=O)NC(=S)N(c3ccccc3F)C2=O)cc1 | 0 | 0
O=C1CC(=O)N(c2ccc(Cl)c(Cl)c2)C(=S)N1 | 0.62 | 0
O=[N+]([O-])c1ccc(NCCCO)c2ncccc12 | 0 | 0
Cc1ccc(C(=O)Nc2ccc(Cl)cc2C(=O)c2ccccc2)cc1[N+](=O)[O-] | 0 | 0
Cc1cccc(C(=O)NC(Oc2ccccc2[N+](=O)[O-])C(Cl)(Cl)Cl)c1 (configuration not stated) | 0 | 0
O=C1NC(=O)C(=Cc2ccc(O)c(O)c2)C(=O)N1 | 0 | 0
O=C1NC(=O)C(=Cc2ccc(-c3ccccc3C(=O)O)o2)C(=O)N1 | 0 | 68 | NS3h confirm=54;SSB-DNA FP CB=0;Cy5 SSB fluor CB=0;Cy5 interf conf=0
COc1ccccc1CN1CCN(Cc2ccc(C)cc2)CC1 | 0 | 0
CC1=NN(c2ccccc2)C(=O)C1=Cc1c(O)[nH]c(=O)[nH]c1=O | 0.71 | 0
CCCc1ccc(OCCNc2ccc([N+](=O)[O-])c3cccnc23)cc1 | 0 | 0
Cc1cc([N+](=O)[O-])nn1CC(=O)Nc1ccc(Cl)cc1C(=O)c1ccccc1 | 0.57 | 0
Cc1ccccc1N1C(=O)/C(=C/c2ccc(OCc3cccc(C(=O)O)c3)cc2)C(=O)NC1=S | 0 | 0
COc1ccc(C(c2c(O)c3ccccc3oc2=O)c2c(O)c3ccccc3oc2=O)cc1CN1CCOCC1 | 0 | 0

High-throughput results as filed in PubChem.
